Reference: PubChem BioAssay AID1159580 (chemical genetic matrix, 2015)
Screen size: about 5,500 compounds; about 2,000 (36%) were called active. Inconclusive results (about 18%) are left out. No stated cut-off is given here; in the data, active means normalized growth mostly below about 0.91 (no sharp cut-off); inconclusive means no clear call, values can overlap the other calls; inactive means mostly above about 0.92. This is one part of the list.

Assay: chemical genetic growth profiling, strain panel (AID 1159580);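 further: tested at 20 µM; growth read once vehicle control cultures reached saturation at 30 °C; 1 = growth at the plate median or of vehicle wells; lower values mean less growth of the strain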
Settings: growth OD

Measured: normalized growth

O=C(O)c1ccccc1OP(=O)(O)O
inactive: S. cerevisiae deletion strains, locus YJR066W, strain TOR1, hits give low values 0.875 | S. cerevisiae deletion strains, locus YKL009W, strain mrt4, hits give low values 0.997 | S. cerevisiae deletion strains, locus YKL068W, hits give low values 0.988 | S. cerevisiae deletion strains, locus YKL085W, strain MDH1 (second series), hits give low values 0.986 | S. cerevisiae deletion strains, locus YKL085W, strain MDH1, hits give low values 0.986 | S. cerevisiae deletion strains, locus YKL160W, strain elf1, hits give low values 0.981 | S. cerevisiae deletion strains, locus YKL190W, strain CNB1, hits give low values 1 | S. cerevisiae deletion strains, locus YKR001C, strain vps1, hits give low values 0.984 | S. cerevisiae deletion strains, locus YKR026C, strain gcn3, hits give low values 1.01 | S. cerevisiae deletion strains, locus YKR091W, strain srl3, hits give low values 1 | S. cerevisiae deletion strains, locus YLL001W, strain dnm1, hits give low values 1.03 | S. cerevisiae deletion strains, locus YLL026W, hits give low values 1 | S. cerevisiae deletion strains, locus YLL041C, strain sdh2, hits give low values 0.992 | S. cerevisiae deletion strains, locus YLR027C, strain aat2, hits give low values 1 | S. cerevisiae deletion strains, locus YLR039C, strain RIC1, hits give low values 1.01 | S. cerevisiae deletion strains, locus YLR058C, strain SHM2, hits give low values 1.02 | S. cerevisiae deletion strains, locus YLR102C, strain apc9, hits give low values 0.992 | S. cerevisiae deletion strains, locus YLR113W, strain HOG1, hits give low values 0.967 | S. cerevisiae deletion strains, locus YLR221C, strain rsa3, hits give low values 0.995 | S. cerevisiae deletion strains, locus YLR258W, strain gsy2, hits give low values 1.02 | S. cerevisiae deletion strains, locus YLR262C, strain YPT6 (second series), hits give low values 0.995 | S. cerevisiae deletion strains, locus YLR262C, strain YPT6, hits give low values 1.05 | S. cerevisiae deletion strains, locus YLR268W, strain sec22, hits give low values 1.01 | S. cerevisiae deletion strains, locus YLR320W, strain mms22, hits give low values 1.02 | S. cerevisiae deletion strains, locus YLR330W, strain CHS5, hits give low values 1.01 | S. cerevisiae deletion strains, locus YLR342W, strain FKS1 (second series), hits give low values 1 | S. cerevisiae deletion strains, locus YLR342W, strain FKS1, hits give low values 1 | S. cerevisiae deletion strains, locus YLR357W, strain rsc2, hits give low values 1.03 | S. cerevisiae deletion strains, locus YLR370C, strain arc18, hits give low values 1.01 | S. cerevisiae deletion strains, locus YLR371W, strain rom2, hits give low values 0.987 | S. cerevisiae deletion strains, locus YLR384C, strain iki3, hits give low values 1.01 | S. cerevisiae deletion strains, locus YLR418C, strain cdc73, hits give low values 0.994 | S. cerevisiae deletion strains, locus YML016C, strain PPZ1, hits give low values 1.01 | S. cerevisiae deletion strains, locus YML032C, strain rad52, hits give low values 0.997 | S. cerevisiae deletion strains, locus YML120C, strain ndi1, hits give low values 1 | S. cerevisiae deletion strains, locus YML124C, strain tub3, hits give low values 0.996 | S. cerevisiae deletion strains, locus YMR058W, strain fet3, hits give low values 1.01 | S. cerevisiae deletion strains, locus YMR078C, strain ctf18, hits give low values 0.988 | S. cerevisiae deletion strains, locus YMR125W, strain sto1, hits give low values 1.02 | S. cerevisiae deletion strains, locus YMR129W, hits give low values 1 | S. cerevisiae deletion strains, locus YMR205C, strain PFK2, hits give low values 1.03 | S. cerevisiae deletion strains, locus YMR223W, strain ubp8, hits give low values 0.993 | S. cerevisiae deletion strains, locus YMR231W, strain pep5, hits give low values 1 | S. cerevisiae deletion strains, locus YMR263W, strain SAP30, hits give low values 1.02 | S. cerevisiae deletion strains, locus YMR307W, strain GAS1, hits give low values 1 | S. cerevisiae deletion strains, locus YNL067W, strain RPL9B, hits give low values 1.01 | S. cerevisiae deletion strains, locus YNL071W, strain lat1, hits give low values 1.01 | S. cerevisiae deletion strains, locus YNL183C, strain NPR1, hits give low values 0.872 | S. cerevisiae deletion strains, locus YNL209W, strain ssb2, hits give low values 1 | S. cerevisiae deletion strains, locus YNL233W, strain BNI4, hits give low values 1.02 | S. cerevisiae deletion strains, locus YNL248C, strain rpa49, hits give low values 0.971 | S. cerevisiae deletion strains, locus YNL250W, strain rad50, hits give low values 0.983 | S. cerevisiae deletion strains, locus YNL271C, strain bni1, hits give low values 0.981 | S. cerevisiae deletion strains, locus YNL298W, strain CLA4, hits give low values 0.982 | S. cerevisiae deletion strains, locus YNL307C, strain MCK1, hits give low values 0.986 | S. cerevisiae deletion strains, locus YNL322C, strain KRE1 (second series), hits give low values 0.983 | S. cerevisiae deletion strains, locus YNR049C, strain mso1, hits give low values 1 | S. cerevisiae deletion strains, locus YNR052C, strain pop2, hits give low values 0.999 | S. cerevisiae deletion strains, locus YOL006C, strain TOP1, hits give low values 1.03 | S. cerevisiae deletion strains, locus YOL012C, strain htz1 0.778 | S. cerevisiae deletion strains, locus YOL147C, strain pex11, hits give low values 1 | S. cerevisiae deletion strains, locus YOR001W, strain rrp6, hits give low values 0.976 | S. cerevisiae deletion strains, locus YOR061W, strain CKA2, hits give low values 1.01 | S. cerevisiae deletion strains, locus YOR069W, strain VPS5, hits give low values 1.01 | S. cerevisiae deletion strains, locus YOR070C, strain gyp1, hits give low values 0.998 | S. cerevisiae deletion strains, locus YOR080W, strain dia2, hits give low values 1.01 | S. cerevisiae deletion strains, locus YOR083W, strain WHI5, hits give low values 0.969 | S. cerevisiae deletion strains, locus YOR106W, strain vam3, hits give low values 0.983 | S. cerevisiae deletion strains, locus YOR136W, strain idh2, hits give low values 0.994 | S. cerevisiae deletion strains, locus YOR144C, strain elg1, hits give low values 0.991 | S. cerevisiae deletion strains, locus YOR184W, strain ser1, hits give low values 1 | S. cerevisiae deletion strains, locus YOR231W, strain MKK1, hits give low values 0.981 | S. cerevisiae deletion strains, locus YOR265W, strain rbl2, hits give low values 0.997 | S. cerevisiae deletion strains, locus YOR270C, strain vph1, hits give low values 1.01 | S. cerevisiae deletion strains, locus YOR290C, strain snf2, hits give low values 0.983 | S. cerevisiae deletion strains, locus YOR316C, strain cot1, hits give low values 0.99 | S. cerevisiae deletion strains, locus YPL051W, strain arl3, hits give low values 0.991 | S. cerevisiae deletion strains, locus YPL055C, strain LGE1, hits give low values 1.03 | S. cerevisiae deletion strains, locus YPL078C, strain atp4, hits give low values 0.968 | S. cerevisiae deletion strains, locus YPL106C, strain sse1, hits give low values 1.01 | S. cerevisiae deletion strains, locus YPL240C, strain hsp82, hits give low values 1 | S. cerevisiae deletion strains, locus YPL241C, strain CIN2, hits give low values 1.01 | S. cerevisiae deletion strains, locus YPL256C, strain CLN2, hits give low values 0.948 | S. cerevisiae deletion strains, locus YPR119W, strain clb2, hits give low values 0.993 | S. cerevisiae deletion strains, locus YPR141C, strain kar3, hits give low values 0.98 | S. cerevisiae deletion strains, locus YPR163C, strain tif3, hits give low values 0.989 | S. cerevisiae deletion strains, locus YPR167C, strain met16, hits give low values 0.986 | S. cerevisiae deletion strains, strain wtn01, hits give low values 1.02 | S. cerevisiae strains, strain wild type, hits give low values 1.01
